The record followed here is PubChem BioAssay.

Experiment [1] addresses Albumin (Bos taurus) (UniProt P02769). The experiment in a line: bovine serum albumin binders on microarray, profiling panel, artefact control for SMM control protein annotation, biochemical, small-molecule microarray, Alexa647 label, 635/667 nm fluorescence (AID 1118).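 Further: score merges 667 nm emission intensity and signal-to-noise per printed compound spot.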 The settings on record: BSA-A647 binding, fluorescence 635 nm, higher = more signal.
Experiment [2] is described as follows: small-molecule microarray binders of probe aXIP, primary screen, biochemical, NeuroSMM set, 635/667 nm fluorescence (AID 1119).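 Further: probe is the protein aXip251-270 applied at 1 µg/mL to compound-printed slides; binding of probe to printed compounds measured as 667 nm fluorescence plus signal to noise.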 Conditions: higher = more signal, called active from +8 up or from −8 down.
A short description of experiment [3]: small-molecule binders of probe aNOTCH3, primary screen, biochemical, small-molecule microarray, 635/667 nm fluorescence (AID 1120).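 Further: probe is a biotin-tagged antibody raised against NOTCH3 rather than NOTCH3 protein; score merges spot fluorescence near 667 nm with spot signal to noise.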 Conditions: higher = more signal.
Experiment [4] can be described thus: small-molecule binders of probe aNOTCH2, primary screen, biochemical, small-molecule microarray, 635/667 nm fluorescence (AID 1121).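 Further: score merges feature fluorescence read at 667 nm with its signal to noise.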 The settings on record: higher = more signal.
Experiment [5] has as its target Carbonic anhydrase 2 (Homo sapiens) (UniProt P00918). The experiment in a line: CAII small-molecule binders, profiling panel, biochemical, small-molecule microarray, Alexa647-labelled CAII (AID 1122). The settings on record: CAII-A647 binding fluorescence, higher = more signal.
Experiment [6] is described as follows: COS7 lysate on small-molecule microarray, probe aHis, 635 nm (AID 1123).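 Further: z-score combines 667nm fluorescence intensity with signal-to-noise per printed compound spot.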 The settings on record: COS7 cell lysate, fluorescence, higher = more signal.
Experiment [7] in a line: compound binding in COS7 lysate, probe aLAP1, primary screen, cell lysate, small-molecule microarray (AID 1124).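 Further: lysate comes from COS7 cells expressing LAP1 and is applied at 0.3 µg/mL; score merges spot fluorescence near 667 nm with signal-to-noise over triplicate slides.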 Conditions: probe aLAP1, fluorescence, higher = more signal.
The subject of experiment [8] is Sam68 (KHDRBS1). The experiment in a line: Sam68 small-molecule binders, primary screen, biochemical, small-molecule microarray, 635 nm fluorescence (AID 1125).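 Further: score merges 667 nm channel intensity with signal to noise over triplicate slides.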 Conditions: small-molecule microarray binding, higher = more signal.
The test system of experiment [9] is Chordin-like protein 2 (CHRDL2). Nature of the experiment: CHRDL2 small-molecule binders, primary screen, biochemical, small-molecule microarray, 635 nm fluorescence (AID 1126).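 Further: printed compound slides probed with Chrdl2 protein at 4 µg/mL for 1 h at 4 C; score merges 667 nm emission intensity with signal to noise over three replicate slides.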 Conditions: small-molecule microarray binding, fluorescence 635 nm; higher = more signal.
Experiment [10] has as its target Concanavalin-A (Canavalia ensiformis) (UniProt P02866). Nature of the experiment: ConA small-molecule binders, primary screen, artefact control for SMM control protein annotation, biochemical, small-molecule microarray, Alexa647 label, 635 nm (AID 1127).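 Further: z combines 667 nm emission intensity with signal-to-noise across three replicate slides.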 Conditions: ConA-A647 binding fluorescence, higher = more signal.
Experiment [11] is described as follows: anti-His antibody binders, primary screen, artefact control for SMM control protein annotation, biochemical, small-molecule microarray, 635 nm fluorescence (AID 1128).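 Further: score merges feature fluorescence with signal-to-noise for each printed compound spot.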 The settings on record: anti-His Alexa647 antibody binding, higher = more signal.
Experiment [12] has as its system Human papillomavirus type 1a E7 protein (residues 1-88). Nature of the experiment: HPV1a E7 small-molecule binders, primary screen, biochemical, small-molecule microarray, residues 1-88, 635 nm (AID 1129). Conditions: small-molecule microarray binding, fluorescence 635 nm; higher = more signal.
For experiment [13], the target named is Focal adhesion kinase 1 (Homo sapiens) (UniProt Q05397). The experiment in a line: small-molecule microarray binders of FAK, primary screen, biochemical, 635/667 nm fluorescence, BSA, DTT (AID 1130).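 Further: composite of spot emission at 667 nm and signal to noise over triplicate slides.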 The settings on record: PTK2 binding, 635 nm fluorescence, higher = more signal.
Experiment [14] concerns Fibrinogen (Alexa647-labelled). Nature of the experiment: fibrinogen binders on compound microarrays, profiling panel, artefact control for SMM control-protein annotation, biochemical, small-molecule microarray, 635/667 nm fluorescence (AID 1131).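 Further: z-score merges 667 nm fluorescence with per-spot signal-to-noise over triplicate slides.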 Conditions: fibrinogen-A647 binding fluorescence, higher = more signal.
The target of experiment [15] is Follistatin (Homo sapiens) (UniProt P19883). The experiment in a line: follistatin binders on small-molecule microarrays, primary screen, biochemical, small-molecule microarray, 635/667 nm fluorescence (AID 1132). The settings on record: FST binding, 635 nm fluorescence, higher = more signal.
In experiment [16] the target is Fibroblast growth factor 2 (Homo sapiens) (UniProt P09038). The experiment in a line: FGF2 binders on small-molecule microarrays, primary screen, biochemical, small-molecule microarray, 635/667 nm fluorescence (AID 1133). Conditions: small-molecule microarray binding, FGF2, fluorescence 635/667; higher = more signal.
Experiment [17] in a line: mitochondrial membrane potential change in A549 cells, profiling panel, cell-based, JC-1 fluorescence, basal, 24 h, 100 nL (AID 1138).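 Further: A549 lung adenocarcinoma cells under basal conditions with no added stimulus; test concentration not given here.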 The settings on record: higher = more signal.
The test system of experiment [18] is Lefty1. The experiment in a line: Lefty1 binders on small-molecule microarrays, primary screen, biochemical, small-molecule microarray, 635/667 nm fluorescence (AID 1139). Conditions: small-molecule microarray binding, fluorescence 635/667; higher = more signal.
Experiment [19] relates to wheat germ agglutinin (Triticum aestivum), Alexa647-labelled. Nature of the experiment: wheat germ agglutinin binders on compound microarrays, profiling panel, artefact control for SMM control-protein annotation, biochemical, small-molecule microarray, 635/667 nm fluorescence (AID 1140).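 Further: score merges 667 nm feature emission with signal to noise over triplicate slides.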 Conditions: WGA-A647 binding, 635 nm fluorescence, higher = more signal.
Experiment [20] addresses Luciferin 4-monooxygenase (Photinus pyralis) (UniProt P08659). Nature of the experiment: firefly luciferase enzyme inhibitors, primary screen, biochemical, luminescence, purified enzyme, 2006 set (AID 1141).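 Further: cell-free assay with purified firefly luciferase at 100 ng per well in PBS; test concentration not given here.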 Conditions: SteadyGlo luminescence, 30 min, higher = more signal, called active from +8 up or from −8 down.

Molecules are shown by their SMILES. The source made the active and inactive calls.

Sequence of Follistatin (Homo sapiens) (P19883 whole entry, looked up): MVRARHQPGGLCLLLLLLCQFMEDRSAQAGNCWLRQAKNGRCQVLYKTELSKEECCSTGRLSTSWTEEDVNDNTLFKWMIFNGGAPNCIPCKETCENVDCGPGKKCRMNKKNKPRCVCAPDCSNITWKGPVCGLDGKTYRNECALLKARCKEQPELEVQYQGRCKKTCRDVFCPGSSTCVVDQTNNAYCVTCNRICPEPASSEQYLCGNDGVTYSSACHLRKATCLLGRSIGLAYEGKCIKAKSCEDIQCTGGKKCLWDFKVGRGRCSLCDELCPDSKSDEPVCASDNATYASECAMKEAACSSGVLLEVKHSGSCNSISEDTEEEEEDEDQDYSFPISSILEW
Sequence of Fibroblast growth factor 2 (Homo sapiens) (P09038 whole entry, looked up): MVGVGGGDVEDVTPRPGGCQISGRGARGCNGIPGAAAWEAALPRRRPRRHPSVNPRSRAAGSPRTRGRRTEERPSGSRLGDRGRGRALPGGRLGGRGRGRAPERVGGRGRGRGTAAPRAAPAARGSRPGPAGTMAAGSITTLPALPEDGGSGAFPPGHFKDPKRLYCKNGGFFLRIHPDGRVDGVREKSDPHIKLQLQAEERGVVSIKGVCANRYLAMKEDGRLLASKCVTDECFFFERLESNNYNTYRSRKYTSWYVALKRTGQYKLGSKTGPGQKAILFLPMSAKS
Sequence of Luciferin 4-monooxygenase (Photinus pyralis) (P08659 whole entry, looked up): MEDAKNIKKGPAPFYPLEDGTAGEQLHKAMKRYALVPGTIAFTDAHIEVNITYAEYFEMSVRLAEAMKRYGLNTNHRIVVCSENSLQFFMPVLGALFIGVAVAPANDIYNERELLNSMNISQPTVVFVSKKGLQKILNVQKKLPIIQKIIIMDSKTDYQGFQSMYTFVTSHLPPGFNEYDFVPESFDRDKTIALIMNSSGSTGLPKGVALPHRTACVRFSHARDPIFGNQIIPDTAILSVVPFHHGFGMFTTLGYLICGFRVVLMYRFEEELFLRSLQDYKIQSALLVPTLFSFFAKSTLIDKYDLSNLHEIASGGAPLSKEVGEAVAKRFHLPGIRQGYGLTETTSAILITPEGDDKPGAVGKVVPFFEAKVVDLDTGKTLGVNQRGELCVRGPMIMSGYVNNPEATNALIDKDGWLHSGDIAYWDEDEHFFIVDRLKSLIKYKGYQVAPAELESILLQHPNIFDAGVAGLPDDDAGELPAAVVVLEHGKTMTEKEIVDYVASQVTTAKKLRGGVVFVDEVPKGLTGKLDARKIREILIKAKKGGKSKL
Sequence of Concanavalin-A (Canavalia ensiformis) (P02866 whole entry, looked up): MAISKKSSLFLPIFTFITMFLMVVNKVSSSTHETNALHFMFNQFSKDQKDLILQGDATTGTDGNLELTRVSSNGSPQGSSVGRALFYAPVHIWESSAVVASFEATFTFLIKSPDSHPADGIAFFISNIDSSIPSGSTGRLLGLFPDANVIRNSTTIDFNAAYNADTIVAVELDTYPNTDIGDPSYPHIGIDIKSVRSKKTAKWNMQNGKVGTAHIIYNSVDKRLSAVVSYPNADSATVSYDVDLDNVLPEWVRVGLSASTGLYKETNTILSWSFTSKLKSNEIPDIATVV
Sequence of Albumin (Bos taurus) (P02769 whole entry, looked up): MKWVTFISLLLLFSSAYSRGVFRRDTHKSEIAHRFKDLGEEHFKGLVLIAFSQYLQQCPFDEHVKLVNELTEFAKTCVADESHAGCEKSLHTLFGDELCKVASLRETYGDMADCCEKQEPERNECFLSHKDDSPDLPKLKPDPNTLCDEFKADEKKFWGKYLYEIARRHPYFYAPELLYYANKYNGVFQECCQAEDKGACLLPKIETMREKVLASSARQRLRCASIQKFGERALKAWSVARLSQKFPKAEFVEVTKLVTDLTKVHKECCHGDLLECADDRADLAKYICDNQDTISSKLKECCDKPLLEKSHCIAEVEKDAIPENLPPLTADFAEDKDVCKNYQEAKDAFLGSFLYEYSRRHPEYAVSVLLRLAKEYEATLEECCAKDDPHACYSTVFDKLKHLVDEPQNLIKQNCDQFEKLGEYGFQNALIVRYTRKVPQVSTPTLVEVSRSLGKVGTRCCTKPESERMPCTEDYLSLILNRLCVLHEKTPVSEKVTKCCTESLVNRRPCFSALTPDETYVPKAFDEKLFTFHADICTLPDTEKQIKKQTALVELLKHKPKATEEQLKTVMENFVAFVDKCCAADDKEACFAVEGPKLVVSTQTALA
Sequence of Focal adhesion kinase 1 (Homo sapiens) (Q05397 whole entry, looked up): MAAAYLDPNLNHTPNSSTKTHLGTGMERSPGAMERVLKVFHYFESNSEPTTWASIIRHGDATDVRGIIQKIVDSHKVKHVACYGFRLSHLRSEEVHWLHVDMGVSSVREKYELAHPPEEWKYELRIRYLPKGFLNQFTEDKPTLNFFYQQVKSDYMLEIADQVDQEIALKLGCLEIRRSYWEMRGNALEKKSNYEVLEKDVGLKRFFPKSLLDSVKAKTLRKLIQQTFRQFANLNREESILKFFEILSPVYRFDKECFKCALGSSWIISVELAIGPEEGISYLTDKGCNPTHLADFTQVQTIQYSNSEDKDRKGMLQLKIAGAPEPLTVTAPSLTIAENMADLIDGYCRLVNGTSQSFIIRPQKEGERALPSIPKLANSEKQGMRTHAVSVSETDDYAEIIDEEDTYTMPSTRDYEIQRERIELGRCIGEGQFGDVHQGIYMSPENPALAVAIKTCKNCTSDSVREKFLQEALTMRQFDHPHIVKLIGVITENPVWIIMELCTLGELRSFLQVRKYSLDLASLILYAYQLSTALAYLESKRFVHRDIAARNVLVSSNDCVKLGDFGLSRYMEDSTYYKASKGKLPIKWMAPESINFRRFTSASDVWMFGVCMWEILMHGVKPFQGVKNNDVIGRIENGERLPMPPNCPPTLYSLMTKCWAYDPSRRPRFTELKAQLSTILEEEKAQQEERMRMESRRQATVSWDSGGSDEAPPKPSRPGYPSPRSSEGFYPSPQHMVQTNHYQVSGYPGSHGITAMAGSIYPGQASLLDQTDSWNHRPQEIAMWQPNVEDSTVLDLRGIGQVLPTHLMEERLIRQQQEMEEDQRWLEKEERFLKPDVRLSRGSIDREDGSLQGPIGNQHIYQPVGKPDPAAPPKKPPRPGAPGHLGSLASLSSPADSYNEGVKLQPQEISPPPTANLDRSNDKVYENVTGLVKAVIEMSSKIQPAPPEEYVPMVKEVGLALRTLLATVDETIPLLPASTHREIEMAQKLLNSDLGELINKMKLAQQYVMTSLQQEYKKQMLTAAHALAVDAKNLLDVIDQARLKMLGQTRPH

In the case of `C[C@@H]1C=CCC(=O)OC[C@H](C)C(=O)N[C@@H](Cc2ccccc2)C(=O)OC1`, the composite z-score in experiment [1] is -0.568; in [3], -0.133; in experiment [4], -0.0995; in [5], -0.187; in experiment [6], -0.355; in experiment [7], 0.552. Moreover, the composite z-score in experiment [8] is -0.124; in [9], 0.981; in experiment [10], 0.12; in [11], -0.044; in experiment [12], -0.203; in [13] it was -0.0171. The composite z-score in [14] worked out at 0.0608; in [15] it was 0.927; in experiment [16], 0.589; in experiment [18], 0.432; in [19] it was 0.0031. Moreover, the composite Z-score in [2] is 0.398 (inactive). Moreover, the z-score in [17] was -0.00638; in experiment [20], -0.0028 (inactive).
For `CCOC(=O)[C@H](Cc1ccccc1)NC(=O)CCC1CC(OC(=O)NCCc2ccc(F)cc2)CC2(CCCC(COC(=O)NCCC(C)C)O2)O1` (stereo not given in full), the composite z-score was 0.508 in [1]; 0.0939 in experiment [3]; -0.114 in [4]; 0.28 in [5]; 1.17 in experiment [6]; -0.0236 in [7]. Further, the composite z-score in experiment [8] came to 1.31; in experiment [9] it was 0.0858; in experiment [10] it was 0.831; in experiment [11] it was 1.05; in [12], 1.12; in experiment [13] it was 0.156. For the same compound, the composite z-score in [14] was 0.871; in [15] it was 0.967; in experiment [16] it was 1.02; in [18] it was 0.743; in [19] it was 0.381. In addition, the composite Z-score in experiment [2] was 1.05 (inactive). The z-score in experiment [17] was 0.833; in experiment [20], 0.553 (inactive).
Regarding `O=C(NN=C1C[C@@H](O)[C@@H](O)[C@@H]2[C@@H]3C(=O)N(Cc4ccccc4)C(=O)[C@@H]3CC[C@H]12)OCc1ccccc1`, the composite z-score is 0.055 in experiment [1]; -0.118 in experiment [3]; -0.17 in [4]; -0.253 in experiment [5]; -0.771 in experiment [6]; 0.0639 in experiment [7]. Further, the composite z-score was -0.0039 in experiment [8]; 0.36 in experiment [9]; -0.085 in experiment [10]; -0.136 in experiment [11]; -0.0677 in [12]; 0.0773 in experiment [13]. In addition, the composite z-score in [14] is -0.265; in experiment [15], 0.387; in experiment [16] it was 0.388; in [18], 0.617; in experiment [19] it was 0.0185. Also, in experiment [2], the composite Z-score is 0.0005 (inactive). Further, the z-score is 0.101 in [17] and 0.534 (inactive) in experiment [20].
For the compound `CCOC(=O)[C@H](Cc1ccccc1)NC(=O)CCC1CC(OC(=O)NCc2cccc3ccccc23)CC2(CCCC(COC(=O)NCc3ccc4c(c3)OCO4)O2)O1` (stereo not given in full), the composite z-score was 0.85 in [1]; 0.0824 in experiment [3]; -0.148 in experiment [4]; 0.509 in experiment [5]; 0.831 in experiment [6]; 0.404 in experiment [7]. Besides, the composite z-score was 0.477 in experiment [8]; -0.054 in experiment [9]; 0.0672 in experiment [10]; 0.209 in [11]; 0.397 in [12]; 0.338 in [13]. Also, the composite z-score in experiment [14] is 0.508; in [15], 0.222; in experiment [16], 0.982; in [18], 0.659; in [19], -0.074. Also, the composite Z-score in [2] was 0.464 (inactive). Besides, the z-score was 0.4 in experiment [17] and -0.323 (inactive) in [20].
Regarding `C=CC[C@@H]1C=C[C@H](Oc2ccc(C)cc2)[C@@H](COC(=O)NCc2cccc3ccccc23)O1`, the composite z-score is 0.427 in experiment [1]; -0.0328 in experiment [3]; -0.127 in [4]; 0.023 in [5]; 0.502 in experiment [6]; -0.106 in experiment [7]. The composite z-score in experiment [8] is -0.256; in experiment [9], 0.338; in experiment [10] it was -0.749; in experiment [11], 1.21; in [12] it was 0.703; in experiment [13], 0.433. Besides, the composite z-score in experiment [14] was found to be 0.216; in experiment [15] it was 0.285; in experiment [16], 0.07; in [18], 0.574; in experiment [19], 0.115. Besides, the composite Z-score in experiment [2] was 0.339 (inactive). Also, the z-score in [17] is 1.34; in experiment [20], -0.0167 (inactive).
